Calls of active or inactive are those of the source.
Assays:
Albumin (Bos taurus) = Albumin (Bos taurus) (UniProt P02769); assay: compounds binding labelled BSA control protein – biochemical, small-molecule microarray, Alexa647 label, 635/667 nm fluorescence, artefact control for SMM control protein annotation, profiling panel (AID 1118); settings: BSA-A647 binding, fluorescence 635 nm, higher = more signal;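 further: score merges 667 nm emission intensity and signal-to-noise per printed compound spot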
[1] = probe aXIP binding to arrayed compounds – biochemical, NeuroSMM set, 635/667 nm fluorescence, primary screen (AID 1119); settings: small-molecule microarray, higher = more signal, called active from +8 up or from −8 down;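 further: probe is the protein aXip251-270 applied at 1 µg/mL to compound-printed slides; binding of probe to printed compounds measured as 667 nm fluorescence plus signal to noise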
[2] = probe aNOTCH3 binding on compound microarray – biochemical, small-molecule microarray, 635/667 nm fluorescence, primary screen (AID 1120); settings: higher = more signal;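 further: probe is a biotin-tagged antibody raised against NOTCH3 rather than NOTCH3 protein; score merges spot fluorescence near 667 nm with spot signal to noise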
[3] = probe aNOTCH2 binding on compound microarray – biochemical, small-molecule microarray, 635/667 nm fluorescence, primary screen (AID 1121); settings: higher = more signal;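 further: score merges feature fluorescence read at 667 nm with its signal to noise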
[4] = target: Carbonic anhydrase 2 (Homo sapiens) (UniProt P00918); assay: compounds binding carbonic anhydrase 2 – biochemical, small-molecule microarray, Alexa647-labelled CAII, profiling panel (AID 1122); settings: CAII-A647 binding fluorescence, higher = more signal
[5] = COS7 lysate on small-molecule microarray, probe aHis, 635 nm (AID 1123); settings: COS7 cell lysate, fluorescence, higher = more signal;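 further: z-score combines 667nm fluorescence intensity with signal-to-noise per printed compound spot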
[6] = probe aLAP1 signal on lysate-treated microarray – cell lysate, small-molecule microarray, COS7 lysate, primary screen (AID 1124); settings: probe aLAP1, fluorescence, higher = more signal;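 further: lysate comes from COS7 cells expressing LAP1 and is applied at 0.3 µg/mL; score merges spot fluorescence near 667 nm with signal-to-noise over triplicate slides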
Sam68 (KHDRBS1) = assay: compounds binding KHDRBS1 protein – biochemical, small-molecule microarray, 635 nm fluorescence, primary screen (AID 1125); settings: higher = more signal;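 further: score merges 667 nm channel intensity with signal to noise over triplicate slides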
[7] = tested on: Chordin-like protein 2 (CHRDL2); assay: compounds binding chordin-like 2 – biochemical, small-molecule microarray, 635 nm fluorescence, primary screen (AID 1126); settings: fluorescence 635 nm, higher = more signal;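 further: printed compound slides probed with Chrdl2 protein at 4 µg/mL for 1 h at 4 C; score merges 667 nm emission intensity with signal to noise over three replicate slides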
[8] = target: Concanavalin-A (Canavalia ensiformis) (UniProt P02866); assay: compounds binding concanavalin A lectin – biochemical, small-molecule microarray, Alexa647 label, 635 nm, artefact control for SMM control protein annotation, primary screen (AID 1127); settings: ConA-A647 binding fluorescence, higher = more signal;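 further: z combines 667 nm emission intensity with signal-to-noise across three replicate slides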
[9] = compounds binding Alexa647 anti-His antibody – biochemical, small-molecule microarray, 635 nm fluorescence, artefact control for SMM control protein annotation, primary screen (AID 1128); settings: higher = more signal;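 further: score merges feature fluorescence with signal-to-noise for each printed compound spot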
[10] = tested on: Human papillomavirus type 1a E7 protein (residues 1-88); assay: HPV1a E7 small-molecule binders, primary screen, biochemical, small-molecule microarray, residues 1-88, 635 nm (AID 1129); settings: small-molecule microarray binding, fluorescence 635 nm; higher = more signal
[11] = target: Focal adhesion kinase 1 (Homo sapiens) (UniProt Q05397); assay: PTK2 protein binding on printed compound slides – biochemical, small-molecule microarray, 635/667 nm fluorescence, BSA, DTT, primary screen (AID 1130); settings: 635 nm fluorescence, higher = more signal;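 further: composite of spot emission at 667 nm and signal to noise over triplicate slides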
[12] = tested on: Fibrinogen (Alexa647-labelled); assay: Alexa647-fibrinogen binding to printed small molecules – biochemical, small-molecule microarray, 635/667 nm fluorescence, artefact control for SMM control-protein annotation, profiling panel (AID 1131); settings: fibrinogen-A647 binding fluorescence, higher = more signal;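 further: z-score merges 667 nm fluorescence with per-spot signal-to-noise over triplicate slides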
[13] = target: Follistatin (Homo sapiens) (UniProt P19883); assay: FST protein binding to printed compounds – biochemical, small-molecule microarray, 635/667 nm fluorescence, primary screen (AID 1132); settings: 635 nm fluorescence, higher = more signal
[14] = target: Fibroblast growth factor 2 (Homo sapiens) (UniProt P09038); assay: basic fibroblast growth factor binding to printed compounds – biochemical, small-molecule microarray, 635/667 nm fluorescence, primary screen (AID 1133); settings: FGF2, fluorescence 635/667, higher = more signal
[15] = JC-1 mitochondrial potential readout, lung cancer cells – cell-based, A549, JC-1 fluorescence, basal, 24 h, 100 nL, profiling panel (AID 1138); settings: higher = more signal;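 further: A549 lung adenocarcinoma cells under basal conditions with no added stimulus; test concentration not given here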
Lefty1 = Lefty1 protein binding to printed compounds – biochemical, small-molecule microarray, 635/667 nm fluorescence, primary screen (AID 1139); settings: fluorescence 635/667, higher = more signal
[16] = tested on: wheat germ agglutinin (Triticum aestivum), Alexa647-labelled; assay: Alexa647-WGA lectin binding to printed small molecules – biochemical, small-molecule microarray, 635/667 nm fluorescence, artefact control for SMM control-protein annotation, profiling panel (AID 1140); settings: WGA-A647 binding, 635 nm fluorescence, higher = more signal;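 further: score merges 667 nm feature emission with signal to noise over triplicate slides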
[17] = target: Luciferin 4-monooxygenase (Photinus pyralis) (UniProt P08659); assay: inhibition of purified Photinus pyralis luciferase – biochemical, luminescence, purified enzyme, 2006 set, primary screen (AID 1141); settings: purified firefly luciferase, SteadyGlo luminescence, 30 min; higher = more signal, called active from +8 up or from −8 down;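 further: cell-free assay with purified firefly luciferase at 100 ng per well in PBS; test concentration not given here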
Luciferin 4-monooxygenase (Photinus pyralis), sequence (P08659 whole entry, looked up): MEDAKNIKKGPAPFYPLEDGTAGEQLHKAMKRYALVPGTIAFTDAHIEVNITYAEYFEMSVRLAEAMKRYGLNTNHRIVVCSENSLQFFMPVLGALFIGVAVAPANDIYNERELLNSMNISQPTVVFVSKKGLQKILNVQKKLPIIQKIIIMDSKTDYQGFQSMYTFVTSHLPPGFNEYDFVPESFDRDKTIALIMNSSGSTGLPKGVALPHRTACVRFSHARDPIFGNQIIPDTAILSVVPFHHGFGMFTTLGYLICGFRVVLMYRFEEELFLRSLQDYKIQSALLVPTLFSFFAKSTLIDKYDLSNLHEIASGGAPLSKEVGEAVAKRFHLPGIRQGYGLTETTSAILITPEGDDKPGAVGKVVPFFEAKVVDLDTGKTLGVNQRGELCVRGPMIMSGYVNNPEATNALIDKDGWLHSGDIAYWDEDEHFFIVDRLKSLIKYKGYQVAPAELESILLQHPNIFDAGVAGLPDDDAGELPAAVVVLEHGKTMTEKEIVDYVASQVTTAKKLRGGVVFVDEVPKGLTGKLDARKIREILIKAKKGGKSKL

Concanavalin-A (Canavalia ensiformis), sequence (P02866 whole entry, looked up): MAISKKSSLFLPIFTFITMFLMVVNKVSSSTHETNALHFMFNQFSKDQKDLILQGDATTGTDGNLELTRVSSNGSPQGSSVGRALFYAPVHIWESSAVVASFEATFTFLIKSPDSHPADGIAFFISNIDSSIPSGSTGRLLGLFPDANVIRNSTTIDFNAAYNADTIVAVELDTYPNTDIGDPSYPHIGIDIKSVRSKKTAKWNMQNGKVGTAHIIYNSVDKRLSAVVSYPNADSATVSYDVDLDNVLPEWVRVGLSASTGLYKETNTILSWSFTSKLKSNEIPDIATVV
Fibroblast growth factor 2 (Homo sapiens), sequence (P09038 whole entry, looked up): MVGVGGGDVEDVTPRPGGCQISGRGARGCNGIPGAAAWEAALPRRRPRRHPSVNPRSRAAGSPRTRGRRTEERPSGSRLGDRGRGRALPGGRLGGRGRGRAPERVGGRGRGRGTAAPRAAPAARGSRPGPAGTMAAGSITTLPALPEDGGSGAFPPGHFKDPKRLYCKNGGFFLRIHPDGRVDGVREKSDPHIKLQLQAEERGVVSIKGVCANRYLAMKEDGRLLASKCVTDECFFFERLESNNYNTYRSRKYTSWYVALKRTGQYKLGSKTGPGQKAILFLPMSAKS
Follistatin (Homo sapiens), sequence (P19883 whole entry, looked up): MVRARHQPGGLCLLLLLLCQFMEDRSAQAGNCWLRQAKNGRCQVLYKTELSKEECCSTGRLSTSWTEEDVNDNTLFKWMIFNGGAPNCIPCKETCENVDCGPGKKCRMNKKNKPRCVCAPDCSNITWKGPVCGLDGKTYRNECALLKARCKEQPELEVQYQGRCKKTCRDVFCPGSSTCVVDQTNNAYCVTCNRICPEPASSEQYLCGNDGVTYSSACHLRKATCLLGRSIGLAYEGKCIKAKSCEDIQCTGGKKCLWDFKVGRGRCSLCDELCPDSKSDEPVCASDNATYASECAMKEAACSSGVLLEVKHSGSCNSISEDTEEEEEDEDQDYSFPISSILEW
Focal adhesion kinase 1 (Homo sapiens), sequence (Q05397 whole entry, looked up): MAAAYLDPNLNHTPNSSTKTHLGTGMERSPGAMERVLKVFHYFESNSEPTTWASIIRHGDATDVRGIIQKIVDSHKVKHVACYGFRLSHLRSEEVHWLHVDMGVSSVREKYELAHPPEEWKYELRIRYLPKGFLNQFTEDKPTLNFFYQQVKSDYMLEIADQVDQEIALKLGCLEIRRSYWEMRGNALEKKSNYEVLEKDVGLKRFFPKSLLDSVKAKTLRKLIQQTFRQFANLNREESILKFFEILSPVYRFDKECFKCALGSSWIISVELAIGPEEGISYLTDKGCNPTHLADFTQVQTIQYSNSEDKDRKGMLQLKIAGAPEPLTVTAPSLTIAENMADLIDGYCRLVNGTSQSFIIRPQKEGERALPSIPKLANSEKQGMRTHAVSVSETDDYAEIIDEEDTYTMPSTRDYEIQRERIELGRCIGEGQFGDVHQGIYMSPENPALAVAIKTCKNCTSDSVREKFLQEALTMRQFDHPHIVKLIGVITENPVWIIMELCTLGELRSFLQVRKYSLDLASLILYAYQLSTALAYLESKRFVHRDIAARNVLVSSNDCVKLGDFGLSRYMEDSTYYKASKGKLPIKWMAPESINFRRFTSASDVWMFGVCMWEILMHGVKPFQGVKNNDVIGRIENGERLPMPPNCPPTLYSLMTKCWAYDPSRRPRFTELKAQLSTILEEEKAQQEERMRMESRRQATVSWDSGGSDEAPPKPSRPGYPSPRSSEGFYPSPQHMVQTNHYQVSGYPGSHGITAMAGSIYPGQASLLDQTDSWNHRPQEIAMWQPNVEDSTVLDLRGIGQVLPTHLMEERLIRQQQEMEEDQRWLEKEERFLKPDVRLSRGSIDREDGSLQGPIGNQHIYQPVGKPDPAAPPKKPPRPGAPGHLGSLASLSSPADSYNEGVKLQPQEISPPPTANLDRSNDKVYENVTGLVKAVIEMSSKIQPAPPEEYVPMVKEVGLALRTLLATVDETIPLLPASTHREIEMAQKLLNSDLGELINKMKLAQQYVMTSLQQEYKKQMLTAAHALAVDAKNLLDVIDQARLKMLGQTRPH
Albumin (Bos taurus), sequence (P02769 whole entry, looked up): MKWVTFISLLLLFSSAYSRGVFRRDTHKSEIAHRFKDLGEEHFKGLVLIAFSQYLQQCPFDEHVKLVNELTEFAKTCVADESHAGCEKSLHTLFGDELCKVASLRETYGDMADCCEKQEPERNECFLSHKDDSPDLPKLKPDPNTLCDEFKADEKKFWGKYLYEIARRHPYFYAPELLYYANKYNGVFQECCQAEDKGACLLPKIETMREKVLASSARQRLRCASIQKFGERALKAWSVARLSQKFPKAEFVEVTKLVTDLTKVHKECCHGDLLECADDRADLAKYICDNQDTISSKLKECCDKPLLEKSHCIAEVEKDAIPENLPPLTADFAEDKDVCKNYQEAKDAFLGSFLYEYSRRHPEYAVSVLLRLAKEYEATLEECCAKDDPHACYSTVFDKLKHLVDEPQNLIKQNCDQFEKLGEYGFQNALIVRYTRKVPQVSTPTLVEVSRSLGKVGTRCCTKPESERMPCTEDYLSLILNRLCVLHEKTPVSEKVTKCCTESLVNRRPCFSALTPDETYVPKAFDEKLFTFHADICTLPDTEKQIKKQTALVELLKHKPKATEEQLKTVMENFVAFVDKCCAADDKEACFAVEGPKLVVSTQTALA

SMILES	composite z-score (Albumin (Bos taurus))	composite Z-score [1]	composite z-score [2]	composite z-score [3]	composite z-score [4]	composite z-score [5]	composite z-score [6]	composite z-score (Sam68 (KHDRBS1))	composite z-score [7]	composite z-score [8]	composite z-score [9]	composite z-score [10]	composite z-score [11]	composite z-score [12]	composite z-score [13]	composite z-score [14]	z-score [15]	composite z-score (Lefty1)	composite z-score [16]	z-score [17]
O=C1C[C@]2(c3ccc([N+](=O)[O-])cc3)C(=O)N(C3CC3)c3cc(CO)ccc3[C@H]2N1CC12CC3CC(CC(C3)C1)C2	0.393	-0.571 (inactive)	-0.213	-0.0357	0.76	0.422	0.401	-0.183	-0.201	0.176	-0.496	-0.336	-0.421	-0.168	-0.579	-0.364	-1.17	-1.5	-0.456	-0.124 (inactive)
C=C(/C(=C/C[C@H](OC(=O)c1ccncc1)c1ccc(CO)o1)c1cnc2ccccc2c1)C(C)C	0.702	-0.55 (inactive)	0.169	-0.0216	0.902	0.75	-0.159	1.12	0.684	1.11	1.29	1.19	0.0621	0.866	1.31	1.18	0.909	1.34	1.08	-2.9 (inactive)
C=CCNC(=O)[C@@H]1[C@H]2C(=O)O[C@H](c3ccccc3)[C@H](c3ccccc3)N2[C@H](c2ccc(O)cc2)[C@@]12C(=O)N(C(=O)OCCOC)c1ccc(C#CC3=CCCCC3)cc12	0.179	0.683 (inactive)	0.138	-0.14	0.32	1.57	0.354	1.28	0.673	0.737	1.11	1.19	0.664	0.708	1.27	1.54	-0.22	0.701	0.729	-0.959 (inactive)
O=C1O[C@@H](c2ccccc2)[C@@H](c2ccccc2)N2[C@@H](c3ccc(OCCO)cc3)[C@]3(C(=O)Nc4ccc(C#CC5=CCCCC5)cc43)[C@@H](C(=O)NC[C@H](O)c3ccccc3)[C@H]12	-0.948	-0.176 (inactive)	1.03	0.338	0.117	1.57	0.109	1.3	1.16	1.17	2.25	1.21	0.234	0.829	1.42	1.38	-1.48	1.25	0.254	-0.773 (inactive)
CCOC(=O)C[C@H]1[C@H](OC(=O)c2ccccc2-c2ccccc2)[C@@H](NC(=O)c2ccc3ccccc3n2)c2cc(OCCCO)ccc2N1C(=O)Cc1ccc(OC)cc1	0.505	-0.891 (inactive)	0.033	-0.106	0.105	0.428	0.134	0.368	0.456	0.0562	-0.186	0.511	0.0434	0.47	0.248	0.268	0.397	0.577	0.509	0.43 (inactive)
CC[C@@H]1C=C(C(=O)O)[C@H](c2ccccc2)N1S(=O)(=O)c1ccc(C)cc1	1.08	-0.12 (inactive)	0.191	0.0167	0.8	2.24	1.38	0.95	-0.535	1.12	2.57	1.17	0.178	0.594	-0.0393	-0.241	-0.719	0.362	1.05	1.09 (inactive)
COCCOC(=O)N1C(=O)[C@@]2(c3cc(C#CCC(C(=O)OC)C(=O)OC)ccc31)[C@H](c1ccc(OCCO)cc1)N1[C@H](c3ccccc3)[C@H](c3ccccc3)OC(=O)[C@H]1[C@@H]2C(=O)N1CCc2cc(OC)c(OC)cc2C1	0.688	-0.388 (inactive)	0.0351	-0.106	0.256	1.48	-0.0051	1.06	0.378	1.11	1.75	1.22	0.919	0.889	1.37	1.5	-0.942	1.4	1.08	-0.411 (inactive)
O=C(c1ccccc1)N1C(=O)[C@]2(Cc3ccccc31)N=C(c1ccc(OCCCO)cc1)O[C@@H]2c1ccccc1	0.462	-0.129 (inactive)	0.0691	-0.0928	0.204	2.7	0.356	1.29	0.371	1.13	1.87	1.23	0.677	0.965	1.24	0.944	-2.12	0.764	0.305	-1.33 (inactive)
C=CC[C@]1(C(=O)N2CCCCC2)N=C(c2ccc(OCCCO)cc2)O[C@H]1c1ccccc1CN=[N+]=[N-]	0.472	0.256 (inactive)	0.405	-0.147	0.69	2.31	0.817	1.3	-0.406	1.1	1.33	1.24	0.293	1.01	1.29	0.524	1.29	0.228	0.657	0.498 (inactive)
C=CC[C@@]1(C(=O)NCCCOC)N=C(c2ccc(OCCCO)cc2)O[C@@H]1c1ccccc1	0.8	0.604 (inactive)	0.169	0.0977	0.597	3.2	0.601	0.316	-0.919	0.174	2.85	1.19	0.166	-0.273	1.3	0.594	0.565	-0.476	0.471	-0.589 (inactive)
CN(C)C(=O)[C@@]1(Cc2ccccc2CN=[N+]=[N-])N=C(c2ccc(OCCCO)cc2)O[C@H]1c1ccccc1N=[N+]=[N-]	0.973	0.91 (inactive)	0.612	-0.115	0.731	2.95	0.772	1.21	-0.612	1.1	2.09	1.27	0.801	0.983	0.711	-0.0088	-1.02	0.627	1.22	-6.81 (inactive)

Reference: PubChem BioAssay
